# Compound activity from PubChem.
# NPR2 activator: human GC-B receptor activators, primary screen, HEK293 GC-B cells, cGMP TR-FRET, EC30 CNP; Atrial natriuretic peptide receptor 2 (Homo sapiens), P20594; 0% at EC30 CNP, 100% saturating CNP; activation, % at 10 µM; 370,000 compounds, 0.11% hits;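 active = activation at 10 µM reaching about 35% in either raw or pattern-adjusted values, limit read from the data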
# PfG6PD inh: PfG6PD enzyme inhibitors, primary screen, biochemical, fluorescence intensity, uHTS; glucose-6-phosphate dehydrogenase-6-phosphogluconolactonase (Plasmodium falciparum 3D7); PfGluPho enzyme, NADPH resazurin-diaphorase fluorescence; inhibition, % at 20 µM; 350,000 compounds, 0.78% hits;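 active = inhibition reaching at least a set limit at 20 µM in the primary screen, cut at about 59% in these data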
# APOBEC3G inh: APOBEC3G DNA deaminase inhibitors, primary screen, biochemical, fluorescence, single-stranded DNA substrate, uHTS; 330,000 compounds, 0.28% hits; inhibition, % at 20 µM; recombinant A3G, ssDNA deamination FAM/TAMRA fluorescence; DNA dC->dU-editing enzyme APOBEC-3G (Homo sapiens), Q9HC16;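 active = inhibition of at least 40% at 20 µM, with no more than 30% in the related APOBEC3A deaminase screen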
# Neddyl block: inhibitors of cullin neddylation, primary screen, biochemical, TR-FRET, uHTS, NAE and Ubc12; NEDD8-conjugating enzyme Ubc12 (Homo sapiens) + NEDD8-activating enzyme E1 regulatory …; inhibition, % at 25 µM; 360,000 compounds, 0.58% hits; AID 651699, 2012; in the data active = inhibition above about 36%
# NPR1 activator: GC-A stimulated cGMP production enhancers – HEK293 GC-A cells, cGMP TR-FRET, EC30 ANP, primary screen; Atrial natriuretic peptide receptor 1 (Homo sapiens), P16066; 0% at EC30 ANP, 100% saturating ANP; activation, % at 10 µM; 370,000 compounds, 0.14% hits; AID 1671463, 2021; in the data active = activation above about 40%
# Target sequence (P16066 whole entry, looked up): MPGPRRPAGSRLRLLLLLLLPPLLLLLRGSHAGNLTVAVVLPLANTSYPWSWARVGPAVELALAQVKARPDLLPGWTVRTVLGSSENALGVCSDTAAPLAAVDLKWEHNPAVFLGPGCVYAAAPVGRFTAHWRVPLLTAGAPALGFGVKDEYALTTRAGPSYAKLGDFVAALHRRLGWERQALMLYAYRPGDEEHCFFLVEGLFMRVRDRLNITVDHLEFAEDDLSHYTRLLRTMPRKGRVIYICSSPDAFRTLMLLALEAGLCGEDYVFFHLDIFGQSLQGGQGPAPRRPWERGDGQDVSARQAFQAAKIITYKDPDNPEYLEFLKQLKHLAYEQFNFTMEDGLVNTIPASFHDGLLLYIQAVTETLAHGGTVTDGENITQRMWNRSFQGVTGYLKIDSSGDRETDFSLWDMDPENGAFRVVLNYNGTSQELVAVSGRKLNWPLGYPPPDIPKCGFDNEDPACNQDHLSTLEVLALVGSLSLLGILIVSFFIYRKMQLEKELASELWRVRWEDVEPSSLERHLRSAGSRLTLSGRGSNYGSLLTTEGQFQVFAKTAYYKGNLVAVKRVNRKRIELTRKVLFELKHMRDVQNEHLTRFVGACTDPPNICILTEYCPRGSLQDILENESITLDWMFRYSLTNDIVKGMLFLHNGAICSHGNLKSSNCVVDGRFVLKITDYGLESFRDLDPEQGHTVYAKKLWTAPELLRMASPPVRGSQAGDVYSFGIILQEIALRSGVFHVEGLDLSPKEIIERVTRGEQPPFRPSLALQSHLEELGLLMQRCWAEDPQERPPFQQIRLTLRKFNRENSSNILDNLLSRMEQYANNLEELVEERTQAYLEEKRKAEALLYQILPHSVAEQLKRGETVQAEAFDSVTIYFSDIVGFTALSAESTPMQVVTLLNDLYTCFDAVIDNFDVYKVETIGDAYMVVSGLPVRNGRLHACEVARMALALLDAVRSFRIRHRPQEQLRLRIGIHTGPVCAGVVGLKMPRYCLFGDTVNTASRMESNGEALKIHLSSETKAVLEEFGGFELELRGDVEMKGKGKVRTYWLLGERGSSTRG
# A3A deaminase: APOBEC3A ssDNA deaminase inhibitors, primary screen, selectivity assay for APOBEC3G inhibitor project, biochemical, FAM/TAMRA oligo cleavage fluorescence | DNA dC->dU-editing enzyme APOBEC-3A (Homo sapiens), P31941 | recombinant A3A, FAM/TAMRA ssDNA deamination fluorescence | inhibition, % at 20 µM | 330,000 compounds, 0.41% hits;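 active = at least 40% inhibition at 20 µM here, with at most 30% in a related deaminase screen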
# APOBEC3A confirm: APOBEC3A deaminase inhibitors, retest, confirmation, selectivity assay for APOBEC3G inhibitor project, biochemical, single concentration, fluorescence readout; shares compounds with A3A deaminase; 1,400 compounds, 63% hits; recombinant A3A, ssDNA deaminase UDG fluorescence assay; inhibition, % at 20 µM;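 active = inhibition reaching a set limit, 80% of the first screen's cutoff, at 20 µM in any replicate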
# UDG A3A counter: E. coli UDG inhibitors, confirmation, counter-screen for APOBEC3A inhibitor project, biochemical, single concentration, fluorescence, FAM/TAMRA oligo; shares compounds with A3A deaminase; UDG counterscreen, FAM/TAMRA uracil oligo fluorescence; inhibition, % at 20 µM; 1,000 tested, under 10 active; AID 504714, 2011; call rule not given here
# A number is an active result; . = inactive; / = not tested or not shown. In the library only some 2% were active in any assay of this set; here they are far more common.
SMILES,NPR2 activator,PfG6PD inh,APOBEC3G inh,Neddyl block,NPR1 activator,A3A deaminase,APOBEC3A confirm,UDG A3A counter
COc1ccc(OC)c(/C=C/c2ccnc3ccccc23)c1,.,.,/,.,.,/,/,/
Cc1n(CC(O)COCc2ccccc2)c2ccccc2[n+]1C (configuration not stated),.,.,.,.,.,59,71,.
CC[n+]1cccc(-c2nc3ccccc3s2)c1,.,.,.,.,.,53,64,.
O=C1NC(=O)/C(=C\c2ccc(Br)o2)S1,.,.,.,.,.,55,.,/
Oc1ccc(Nc2nc(-c3ccc4ccccc4c3)cs2)cc1,.,/,.,.,.,.,/,/
N#CCC[C@H]1CC[C@]2(CCCN(C(=O)c3ccccc3)C2)O1,.,/,/,/,.,/,/,/
Cc1cc(C=C2C(=O)c3ccccc3C2=O)c(C)n1-c1ccccc1,.,.,.,.,.,.,/,/
O=C(NC1CCC1)c1ccc(C#Cc2cccc(F)c2)nc1,.,/,/,/,.,/,/,/
CC(OC(=O)c1cccc([N+](=O)[O-])c1)C(=O)NCc1ccc2c(c1)OCO2 (configuration not stated),.,.,.,.,.,49,.,.
CN1CCC(N(C)S(=O)(=O)c2ccc(NC(=O)COc3ccc([N+](=O)[O-])cc3)cc2)CC1,.,.,.,.,.,50,52,.
CCCCNC(=O)c1cn(CC)c2cc(N3CCN(C)CC3)c(F)cc2c1=O,.,.,.,/,.,.,/,/
CCOc1ccc(Oc2c(Cl)cnn(Cc3cccc4ccccc34)c2=O)cc1,.,/,/,/,.,/,/,/
CC1(C)CC(N2CCCC2)=CC(=[N+]2CCCC2)C1,.,.,.,.,.,66,72,.
C[C@@H]1OC(C2CCCCC2)N(C)[C@H]2C[C@H]3c4[nH]c5cccc(-c6cccc(F)c6)c5c4CCN3C(=O)[C@@H]12 (some centres not stated),.,/,/,/,.,/,/,/
CC(OC(=O)CCCN=C1NS(=O)(=O)c2ccccc21)C(=O)NC1CCCCC1C (configuration not stated),.,.,.,.,.,51,.,/
COc1ccc(OCC(=O)NCCC2=CCCCC2)c([N+](=O)[O-])c1,.,.,.,.,.,.,/,/
CCOC(=O)c1ccc2c(c1)n(CCO)c(C)[n+]2CC,.,.,.,.,.,43,82,.
COc1ccc(NC(=O)c2ccc3c(c2)S(=O)(=O)c2ccccc2C3=O)cc1,.,.,.,.,.,.,/,/
COn1cnnc1-c1ccccc1,.,.,.,.,.,47,.,/
O=C(NNC(=O)c1cccc(-n2cccc2)c1)c1ccc(F)cc1,.,.,.,.,.,42,28,.
Cc1ccc(NS(=O)(=O)c2cccc3cccnc23)cc1Cl,.,.,.,.,.,.,/,/
COc1ccc(NC(=O)Cc2coc3cc(C)c(C(C)C)cc23)cc1S(=O)(=O)N1CCOCC1,.,.,.,.,.,49,.,/
COc1cccc(N2[C@@H](CC(=O)O)c3ccc(/C=C/C(=O)O)cc3S2(=O)=O)c1,.,.,.,.,.,94,79,.
CCCn1nc(NC(=O)COC)c2cc3cc(C)ccc3nc21,/,.,.,/,/,53,58,.
CCC(Oc1ccccc1OC)C(=O)Nc1ccc2c(c1)OCCO2 (configuration not stated),.,.,/,.,.,/,57,/
SMILES,NPR2 activator,PfG6PD inh,APOBEC3G inh,Neddyl block,NPR1 activator,A3A deaminase,APOBEC3A confirm,UDG A3A counter
O=C(Nc1ccccc1C(=O)O)c1cncc(Br)c1,.,.,.,.,.,58,.,/
CCCOc1ccc(/C=c2\sc3nc(-c4ccco4)nn3c2=O)cc1OCC,.,.,.,.,.,74,30,.
COc1ccc(CN2CCC(CNC(=O)NC(C)C)CC2)cc1,.,/,/,/,.,/,/,/
CCCCS(=O)(=O)N1CCCc2nc(-c3ccc(F)cc3)ccc21,.,/,/,/,.,/,/,/
CC1(C#CC[N+]2(C)CCCCC2)CCC2C(O1)c1ccccc1OC2(C)C (configuration not stated),.,.,.,.,.,75,61,.
Cc1cc(NC(=O)CSCC(=O)Nc2cc(Cl)ccc2N2CCN(C)CC2)no1,.,.,.,.,.,.,/,/
CSC1=NC2C(N1)N(C)C(=O)N2C (configuration not stated),.,.,.,.,.,58,.,/
C#CCCC(=O)Nc1sc2c(c1-c1nc3ccccc3s1)CCN(C(C)C)C2,.,/,/,/,.,/,/,/
CC(C)CNC(=O)OCc1cn(Cc2cc(F)cc(F)c2)nn1,.,/,/,/,.,/,/,/
COC(=O)[C@]12C[C@H](CC(=O)NCCCCc3ccccc3)C(=O)N(Cc3ccc(Cl)cc3Cl)C1=C[C@H](C(C)(C)C)O[C@@H]2C,.,/,/,/,.,/,/,/
COC(=O)C1=C(C)N(Cc2ccccc2)C(=NCCc2ccccn2)N[C@H]1c1cccc(F)c1,.,.,.,.,.,48,63,.
O=C(O)c1nsc(Cl)c1Cl,.,.,.,.,.,99,.,.
CCn1nc(NC(=O)COC)c2cc3cc(C)ccc3nc21,.,.,.,.,.,45,59,.
Cc1cccc(NC(=O)CSCC(=O)Nc2cc(Cl)ccc2N2CCN(C)CC2)c1,.,.,.,.,.,51,.,/
COc1ccc(S(=O)(=O)N(CC(=O)O)c2ccccc2)cc1,.,.,.,.,.,.,/,/
